Experiment [1] can be described thus: qHTS RealTime-Glo MT Cell Viability Assay in HEK293 cells - 40 hour (AID 1224874). Note: nearly all actives have a fitted effect of over 50% in size. Note: potency is the fitted concentration of half-maximal effect. Particulars: RealTime-Glo luminescence; max response: active compounds read low. The procedure, abridged: (§1)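 Kinetic, non-lysing viability readout. Seed HEK293 (600/well) with reagent, incubate 5 h at 37 C/5% CO2, pin 23 nL compound in DMSO, incubate at 37 C, read luminescence at 0, 8, 16, 24, 32, 40 h.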

Experiment [2] is described as follows: A CellTox Green Cytotoxicity Assay to monitor cytotoxicity in HEK293 cells - 24 hour (AID 1224875). Note: nearly all actives have a fitted effect of over 45% in size. Note: potency is the fitted concentration of half-maximal effect. Particulars: CellTox Green fluorescence; series mostly up to 76.8 µM. In short, it runs like this: (§2)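 Real-time, in one plate: 600 HEK293 cells/well with dead-cell DNA dye, pinned compound after 5 h, 37 C incubation over 40 h; viable cells give no appreciable fluorescence.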

A short description of experiment [3]: qHTS RealTime-Glo MT Cell Viability Assay in HepG2 cells - 32 hour (AID 1224877). Note: nearly all actives have a fitted effect of over 55% in size. Note: potency is the fitted concentration of half-maximal effect. The note with it: RealTime-Glo luminescence; series mostly up to 76.8 µM. The procedure, abridged: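 Tox21 10K library screened in qHTS format on HepG2 cells carrying RealTime-Glo reagents. Compounds were added after a 5 h preincubation, and the luminescent signal from continuous culture was measured repeatedly during 40 h treatment.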

The nature of experiment [4]: A CellTox Green Cytotoxicity Assay to monitor cytotoxicity in HepG2 cells - 24 hour (AID 1224878). Note: nearly all actives have a fitted effect of over 45% in size. Note: potency is the fitted concentration of half-maximal effect. Particulars: CellTox Green fluorescence; series mostly up to 76.8 µM. The procedure, abridged: (§3)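 Cytotoxicity was tracked as dead-cell DNA fluorescence in HepG2 cells treated with test compounds at 37 C; each time-point value comes from one kinetic series spanning 0, 8, 16, 24, 32 and 40 h.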

The nature of experiment [5]: qHTS RealTime-Glo MT Cell Viability Assay in HEK293 cells - 0 hour (AID 1224880). Note: top concentration of the series differs between compounds; nearly all actives have a fitted effect of over 45% in size. Particulars: RealTime-Glo luminescence; series mostly up to 76.8 µM. In short, it runs like this:
as §1

A short description of experiment [6]: A CellTox Green Cytotoxicity Assay to monitor cytotoxicity in HEK293 cells - 32 hour (AID 1224881). Note: nearly all actives have a fitted effect of over 40% in size. Note: potency is the fitted concentration of half-maximal effect. Particulars: CellTox Green fluorescence; series mostly up to 76.8 µM. In short, it runs like this:
as §2

Experiment [7] can be described thus: qHTS RealTime-Glo MT Cell Viability Assay in HepG2 cells - 8 hour (AID 1224873). Note: nearly all actives have a fitted effect of over 55% in size. Note: potency is the fitted concentration of half-maximal effect. Particulars: RealTime-Glo luminescence; series mostly up to 76.8 µM. In short, it runs like this: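 HepG2 cells mixed with RealTime-Glo MT reagents (NanoLuc plus cell-permeant prosubstrate) were seeded at 600 cells/well, incubated 5 h at 37 C/5% CO2, then pinned with compounds in DMSO; nonlytic luminescence tracked viability during 40 h treatment.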

Experiment [8] can be described thus: A CellTox Green Cytotoxicity Assay to monitor cytotoxicity in HepG2 cells - 16 hour (AID 1224876). Note: nearly all actives have a fitted effect of over 45% in size. Note: potency is the fitted concentration of half-maximal effect. Particulars: CellTox Green fluorescence; series mostly up to 76.8 µM. In short, it runs like this: as §3
The nature of experiment [9]: A CellTox Green Cytotoxicity Assay to monitor cytotoxicity in HepG2 cells - 40 hour (AID 1224879). Note: nearly all actives have a fitted effect of over 40% in size. Note: potency is the fitted concentration of half-maximal effect. The note with it: CellTox Green fluorescence; series mostly up to 76.8 µM. In short, it runs like this:
as §3

Results filed as inconclusive are left out. A number with no mark means an inactive call. Calls of active or inactive are those of the source. Calls come from the whole dose curve; as a rule, active = well fitted curve in the direction sought with a large enough effect in the repeat runs; inconclusive = weak or mixed curves; inactive = no such curve, though single readings can be large; an effect the other way counts as inactive or inconclusive.
% is set by controls: 0 for no effect and ±100 for the full control effect.

`C[C@]12CC[C@H]3C(=CCc4cc(O)ccc43)[C@@H]1CCC2=O`: the Potency in experiment [1] was 43.6 µM (active). For the same compound, the Potency result in [2], in [3], in experiment [4], in experiment [5] and in experiment [6] was “inactive” throughout.

Turning to `Clc1ccc(C(Cn2ccnc2)OCc2c(Cl)cccc2Cl)c(Cl)c1` (configuration not stated), the Potency result in [7] and in [3] was “inactive” throughout. The Potency in experiment [1] was 16.9 µM (active).

In the case of `CSc1c(Cl)c(Cl)c(Cl)c(Cl)c1Cl`, the Potency result in experiment [7], in experiment [3] and in [5] was “inactive” each time. In [1], the max response is -20.6%. For the same compound, the Potency in experiment [8] was 48.7 µM (active).

For `CCCC(CC)CCCCCCCN` (configuration not stated), the Potency result in [7] and in experiment [3] was “inactive” each time. Besides, the Potency in [1] is 56.3 µM (active); in experiment [6] it was 44.7 µM (active).

On to `CCCCNc1c(C(=O)OCC)c(C)nc2c1cnn2CC`, for which the Potency entry in [7], in experiment [2], in [8], in experiment [3], in [4] and in experiment [5] was “inactive” in each case. Moreover, the Potency entry in [6] was “inactive”.

`Oc1cc2ccccc2cc1O`: the Potency entry in experiment [7], in experiment [8], in [3], in [4] and in [9] was “inactive” in each case.

Take `CN1CCN(C2Cc3ccccc3Sc3ccc(Cl)cc32)CC1` (configuration not stated): the Potency in experiment [1] was 23.9 µM (active); in experiment [2] it was 21.3 µM (active); in experiment [8] it was 26.8 µM (active); in [3], 23.9 µM (active); in experiment [4], 23.9 µM (active); in experiment [9] it was 23.9 µM (active). The Potency in [6] is 21.3 µM (active). In addition, in [5], the Potency result is “inactive”.

`O=C(Nc1ccc(Cl)c(Cl)c1)c1cc(Cl)cc(Cl)c1O`: the Potency entry in experiment [7], in experiment [8] and in experiment [5] was “inactive” each time. Also, the Potency in experiment [1] was 4.9 µM (active); in [9], 8.71 µM (active).

Regarding `Brc1ccccc1-c1ccccc1`, the Potency entry in [7], in [3] and in experiment [5] was “inactive” in each case. Also, in [1], the max response is -2.43%. In addition, the Potency is 41.3 µM (active) in [8], 46.3 µM (active) in experiment [4], 1.84 µM (active) in experiment [9] and 20.7 µM (active) in experiment [6].

Turning to `CC1=C(/C=C/C(C)=C/C=C/C(C)=C\C=O)C(C)(C)CCC1`, the Potency result in experiment [7], in experiment [8], in experiment [3], in [4] and in experiment [5] was “inactive” each time. For the same compound, the Potency in experiment [1] is 46.4 µM (active).

With `CCC(C)c1cc([N+](=O)[O-])cc([N+](=O)[O-])c1OC(=O)OC(C)C` (configuration not stated), in [7], the Potency is 43.6 µM (active). Besides, the Potency entry in experiment [2], in [8], in experiment [5] and in [6] was “inactive” each time.

The record behind these values is PubChem BioAssay (Tox21).
